Values joined by “and” are separate entries in the source; they are usually repeats but may differ in a detail not shown here. Equal values may be shown once. Records with an inconclusive call do not appear. Active and inactive are the calls of the source. Calls come from the whole dose curve; as a rule, active = well fitted inhibition curve with a large enough effect; inconclusive = small, poorly fitted or top-dose-only effect; inactive = no such curve, though single readings can be large or run the other way.
Target: Cruzipain (Trypanosoma cruzi) (UniProt P25779)
Assay: Confirmation qHTS Assay for Inhibitors of Cruzain; note: nearly all actives have a fitted effect of over 40% in size;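 for activity change, negative = inhibition: plate controls were uninhibited enzyme control for no effect and buffer wells lacking enzyme for full effect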
Details: purified cruzain, Z-FR-AMC fluorescence, 0.01% Triton
Description: Cruzain is a cysteine protease from the tropical parasite Trypanosoma cruzi. This assay protocol is a follow-up and confirmation of related AID 1478 (qHTS Assay for Promiscuous and Specific Inhibitors of Cruzain -- with detergent). Cruzain was assayed by the use of fluorogenic coumarin-based substrate Z-FR-AMC: proteolytic cleavage releases AMC, whose fluorescence is measured at 360 nm excitation and 450 nm emission. Purified cruzain was supplied by the labs of Prof. James McKerrow and Brian Shoichet, UC San Francisco. This assay had 0.01% Triton X-100 concentration. See following references for additional details: Jadhav A, et al. J Med Chem. 2010 Jan 14;53(1):37-51. Mott BT, et al. J Med Chem. 2010 Jan 14;53(1):52-60. Assay Provider: Shoichet, Brian; University of California, San Fancisco Screening Center PI: Austin, C.P. Screening Center: NIH Chemical Genomics Center [NCGC]
Buffer: 100 mM Sodium Acetate, pH 5.5, 5 mM DTT, Triton X-100 concentration: 0.01%. Reagents/Controls: Buffer in columns 3 and 4 as negative control (no enzyme). Substrate solution: 2 uM final concentration of Z-FR-AMC (catalog number I-1160, Bachem) dispensed throughout the plate. Enzyme: 1.5 nM Cruzain final concentration in columns 1, 2, 5-48. Column 1 is neutral (100% activity). Column 2 contained titration of covalent inhibitor K11777, starting concentration 1 mM, then 1:2 dilution in duplicate). Assay Steps: Three uL of enzyme or buffer were dispensed to 1536-well Greiner black solid bottom plates. Compounds and controls (23 nL) were transferred via Kalypsys PinTool. The plates were incubated for 15 min at room temperature, and then 1 uL of substrate solution was added to start the reaction. The plates were immediately transferred to and read 4 times every 30 seconds for 2 min on ViewLux High-throughput CCD imager (Perkin-Elmer) using 360 nm excitation and 450 nm emission fluorescence protocol. The fluorescence intensity difference between the third and the first time points (time lapse of 60 seconds) was used to compute reaction progress.
Potency is the fitted concentration of half-maximal effect.

Sequence of Cruzipain (Trypanosoma cruzi) (P25779 123-467 limits assumed): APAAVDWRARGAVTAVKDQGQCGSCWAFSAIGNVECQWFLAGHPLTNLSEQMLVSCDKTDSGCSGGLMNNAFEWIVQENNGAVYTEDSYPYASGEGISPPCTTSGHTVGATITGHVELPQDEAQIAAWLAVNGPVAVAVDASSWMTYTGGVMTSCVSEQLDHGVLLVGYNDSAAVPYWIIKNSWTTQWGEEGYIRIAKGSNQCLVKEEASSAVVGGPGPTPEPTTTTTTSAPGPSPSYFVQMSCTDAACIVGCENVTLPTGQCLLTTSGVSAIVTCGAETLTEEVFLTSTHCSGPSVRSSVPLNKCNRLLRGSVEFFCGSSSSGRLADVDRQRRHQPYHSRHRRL

| Compound | Potency | activity change, negative = inhibition |
| --- | --- | --- |
| CCC(C(=O)NC1CCCCC1)n1c(SCc2ccc(F)cc2)nc2ccncc21 (stereo not given) | 4.47 µM (active) | – |
| c1ccc(CNCc2nnc(-c3cc4ccccc4[nH]3)s2)cc1 | – | -7.37% (inactive) |
| c1ccc(CNCc2nnc(-c3cc4ccccc4[nH]3)o2)cc1 | – | -1.64% (inactive) |
| COc1ccccc1OCCn1c(CCNC(=O)C2CCCCC2)nc2ccccc21 | 1.41 µM (active) | – |
| CCn1cnc2c(NCCc3cccnc3)nc(C#N)nc21 | 10 µM (active) | – |
| N#Cc1nc(Nc2ccc(F)cc2)nc(NC2CCCC2)n1 | 0.126 µM (active) | – |
| CCCCNC(=O)Cn1c(SCc2ccccc2C)nc2ccncc21 | – | -24.9% (inactive) |
| Cc1oc(=O)c(NC(=O)c2ccccc2)cc1C(=O)c1ccccc1 | – | -5.13% (inactive) |
| N#CN1CCC(NS(=O)(=O)c2cccc(C(F)(F)F)c2)CC1 | – | 0.31% (inactive) |
| CNC(=O)c1ccc2nc(-c3cccc(C)c3)c(-c3cccc(C)c3)nc2c1 | – | -24.1% (inactive) |
| Cc1ccc2[nH]c(=O)c(NC(N)=S)nc2c1 | – | -16.5% (inactive) |
| Cc1ccc(NC(=O)c2ccc(-n3nncc3-c3ccccc3)cc2)cc1 | – | 2.57% (inactive) |
| O=C(CNC(=O)C1CCCCCC1)OC(C(=O)Nc1cc(C(F)(F)F)ccc1Cl)c1ccccc1 (stereo not given) | 7.08 µM (active) | – |
| O=C(CNC(=O)c1ccccc1)N[C@H](C(=O)Nc1cc(C(F)(F)F)ccc1Cl)c1ccccc1 | – | -13.5% (inactive) |
| COc1nc(C#N)nc(N(C)C)n1 | 6.31 µM (active) and 7.94 µM (active) | – |
| CCn1cnc2c(Nc3ccc(CCC(=O)N=C(N)N)cc3)nc(C#N)nc21 | 35.5 µM (active) | – |
| CCCNc1nc(C#N)nc(Nc2ccccc2)n1 | 0.794 µM (active) | – |
| Cc1ccccc1NC(=O)CSc1nnc(-c2ccco2)c(-c2ccco2)n1 | 14.1 µM (active) | – |
| COC(=O)Cn1c(=NC(=O)c2ccc(Cl)s2)sc2cc(C)ccc21 | – | -20% (inactive) |
| Cn1nc(-c2ccc(Cl)cc2)nc2c(=O)n(C)c(=O)nc1-2 | 0.891 µM (active) | – |

| Compound | Potency | activity change, negative = inhibition |
| --- | --- | --- |
| CCn1cnc2c(NCc3cccnc3)nc(C#N)nc21 | – | -4.84% (inactive) |
| N#Cc1nc(NCCCCO)nc(Nc2ccccc2)n1 | 0.891 µM (active) | – |
| Cc1ccc2[nH]c(=O)c(CN(CCCO)Cc3nnnn3Cc3ccco3)cc2c1 | – | -4.63% (inactive) |
| COc1ccc(NC(=O)C(OC(=O)CNC(=O)c2ccccc2)c2ccccc2)cc1F (stereo not given) | 11.2 µM (active) | – |
| CSc1nc(N(CCO)CCO)c2sc3nc(-c4ccco4)c4c(c3c2n1)CCC4 | 11.2 µM (active) | – |
| Cc1cccc(OCCCn2c(CCNC(=O)C3CCCCC3)nc3ccccc32)c1 | 794 nM (active) and 708 nM (active) | – |
| Cn1nc(-c2ccc(F)cc2)nc2c(=O)n(C)c(=O)nc1-2 | 0.631 µM (active) | – |
| N#CCSc1nc2scc(-c3cccs3)c2c(=O)n1CCc1ccccc1 | – | -7.68% (inactive) |
| Cc1cc(NC(=O)Cc2cccs2)no1 | – | -19.2% (inactive) |
| CN(C)c1nc(C#N)nc(N(C)C)n1 | 14.1 µM (active) | – |
| Cc1ccc2[nH]c(=O)c(CN(CCCO)Cc3nnnn3Cc3ccccc3)cc2c1 | – | -13% (inactive) |
| N#Cc1nc(N2CCCC2)nc(N2CCCC2)n1 | 7.08 µM (active) | – |
| O=C(Cc1nnc(CNC(=O)c2ccccc2)s1)Nc1ccc(C(F)(F)F)cc1Cl | – | -3.96% (inactive) |
| Cc1ccc(C(=O)C(OC(=O)CNC(=O)COc2ccccc2C)c2ccccc2)cc1 (stereo not given) | 3.16 µM (active) | – |
| Cc1cc(OCC(=O)Nc2ccc(N3CCCC3)cc2)cc(C)c1Cl | – | -30.4% (inactive) |
| O=C(c1ccc(OCCN2CCCCC2)cc1)c1c(-c2ccc(O)cc2)sc2cc(O)ccc12 | – | -21.2% (inactive) |
| O=C(Cn1cc(CNC(=O)C2CCCCC2)nn1)Nc1cc(C(F)(F)F)ccc1Cl | – | 0.597% (inactive) |
| CCn1cnc2c(Nc3cccc(Cl)c3)nc(C#N)nc21 | 0.0141 µM (active) | – |
| Cc1cc(=O)oc2cc(OCC(=O)N3CCOCC3)ccc12 | 8.91 µM (active) | – |
| CCNc1nc(C#N)nc(N2CCCCC2)n1 | 5.01 µM (active) | – |

Source: PubChem BioAssay AID2158 (National Center for Advancing Translational Sciences (NCATS), 2009)
